15 compounds from PubChem BioAssay (Tox21) can be followed below.

The nature of experiment [1]: qHTS assay to identify small molecule antagonists of the estrogen related receptor (ERR) signaling pathway from Tox21 library - cell viability counter screen (AID 1224834). Also: nearly all actives have a fitted effect of over 30% in size. Also: potency is read from the fitted curve at half-maximal effect. Put shortly:
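Multiplexed viability counter screen in ERR cells: 17.5 h compound exposure at 37 C, CellTiter-Fluor added, 30 min at 37 C/5% CO2, fluorescence read.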
(In qHTS, concentration-response curves come from the screen itself.)

Experiment [2] addresses Luciferin 4-monooxygenase (Photinus pyralis) (UniProt P08659). Nature of the experiment: qHTS assay to identify small molecule inhibitors of firefly luciferase (AID 1224835). Also: nearly all actives have a fitted effect of over 25% in size. Also: potency is read from the fitted curve at half-maximal effect. As to activity change, negative = inhibition: series mostly up to about 120 µM. Put shortly: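 Inhibition of purified Photinus luciferase is measured by luminescence. Substrate levels (D-luciferin, ATP) sit at their KM values. Each compound is tested in a concentration series.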

Experiment [3] can be described thus: qHTS assay to identify small molecule agonists of the constitutive androstane receptor (CAR) signaling pathway - cell viability counter screen (AID 1224836). Also: nearly all actives have a fitted effect of over 45% in size. Also: potency is read from the fitted curve at half-maximal effect. As to viability change, negative = cytotoxic: series mostly up to about 92 µM. Put shortly: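 Cells were seeded and incubated 4 hrs. Compounds were added across 15 concentrations together with PK11195 at 0.75 uM final. Plates were incubated 23 hrs at 37 C. CellTiter-Fluor was added and fluorescence measured.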

Experiment [4] in a line: qHTS assay to identify small molecule antagonists of the constitutive androstane receptor (CAR) signaling pathway - cell viability counter screen (AID 1224837). Also: nearly all actives have a fitted effect of over 45% in size. Also: potency is read from the fitted curve at half-maximal effect. As to activity change, negative = cytotoxicity: series mostly up to about 92 µM. An outline of the steps:
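Read-out: CellTiter-Fluor fluorescence after 23 hr at 37 C/5% CO2. Cells: HepG2 double-stable for hCAR and CYP2B6-2.2kb. Compounds tested at 15 concentrations in the presence of CITCO, final concentration 50 nM.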

The target in experiment [5] is Nuclear receptor subfamily 1 group I member 3 (Homo sapiens) (UniProt Q14994). Nature of the experiment: qHTS assay to identify small molecule antagonists of the constitutive androstane receptor (CAR) signaling pathway (AID 1224838).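 Also: HepG2 cells stably expressing hCAR with CYP2B6 luciferase reporter stimulated by CITCO; nearly all actives have a fitted effect of over 40% in size.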 Also: potency is read from the fitted curve at half-maximal effect. An outline of the steps: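 Read-out: ONE-Glo luciferase luminescence after 30 min at room temperature. HepG2-CYP2B6-hCAR double-stable cells, compounds in 15-point titration plus 50 nM CITCO final, 24 h at 37 C/5% CO2.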
Chain of Nuclear receptor subfamily 1 group I member 3 (Homo sapiens) (Q14994 whole entry, looked up): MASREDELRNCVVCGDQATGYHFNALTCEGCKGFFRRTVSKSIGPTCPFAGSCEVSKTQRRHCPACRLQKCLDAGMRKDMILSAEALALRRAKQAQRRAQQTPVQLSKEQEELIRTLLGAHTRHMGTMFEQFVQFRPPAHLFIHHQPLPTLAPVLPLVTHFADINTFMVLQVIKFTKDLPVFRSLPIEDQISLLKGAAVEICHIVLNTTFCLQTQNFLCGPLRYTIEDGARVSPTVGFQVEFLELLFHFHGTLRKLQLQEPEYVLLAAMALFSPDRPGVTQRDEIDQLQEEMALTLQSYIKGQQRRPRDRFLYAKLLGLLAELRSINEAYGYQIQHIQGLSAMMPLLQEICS

Experiment [6] has the same target. Nature of the experiment: qHTS assay to identify small molecule agonists of the constitutive androstane receptor (CAR) signaling pathway (AID 1224839). Also: nearly all actives have a fitted effect of over 15% in size. Also: potency is read from the fitted curve at half-maximal effect.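 As to activation: HepG2 cells stably carrying human CAR and a CYP2B6 luciferase reporter; series mostly up to about 92 µM.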 An outline of the steps: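 Cells were plated and incubated 4 hrs, then dosed with compounds at 15 concentrations. PK11195 was added to 0.75 uM final. After 24 hrs at 37 C, luciferase luminescence was measured.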

Experiment [7] can be described thus: qHTS assay to identify small molecule antagonists of the estrogen related receptor signaling pathway with the pleiotropic PPARgamma coactivator (PGC) from Tox21 10K library - cell viability counter screen (AID 1224840; active = well fitted cell-killing curve with a large enough effect in the repeat runs, not every such curve was filed as active; also: nearly all actives have a fitted effect of over 40% in size; also: potency is read from the fitted curve at half-maximal effect). An outline of the steps:
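Fluorescence read-out of CellTiter-Fluor viability reagent, added after cells had been exposed to compound in DMSO for 17.5 h at 37 C; 30 min development at 37 C/5% CO2. Cells: PGC/ERR line, 2,000/well.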

For experiment [8], the target named is Thyrotropin receptor (Homo sapiens) (UniProt P16473). Put plainly: qHTS assay to identify small molecule agonists of the thyroid stimulating hormone receptor (TSHR) signaling pathway (AID 1224843; calls by dose curve; also: nearly all actives have a fitted effect of over 45% in size). An outline of the steps: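 Agonist activity read as cAMP rise via d2/cryptate HTRF competition, 1 h room-temperature detection, in HEK293 cells expressing TSHR. Fifteen-point titrations, each run in triplicate, with a 30 min room-temperature incubation beforehand.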
Chain of Thyrotropin receptor (Homo sapiens) (P16473 whole entry, looked up): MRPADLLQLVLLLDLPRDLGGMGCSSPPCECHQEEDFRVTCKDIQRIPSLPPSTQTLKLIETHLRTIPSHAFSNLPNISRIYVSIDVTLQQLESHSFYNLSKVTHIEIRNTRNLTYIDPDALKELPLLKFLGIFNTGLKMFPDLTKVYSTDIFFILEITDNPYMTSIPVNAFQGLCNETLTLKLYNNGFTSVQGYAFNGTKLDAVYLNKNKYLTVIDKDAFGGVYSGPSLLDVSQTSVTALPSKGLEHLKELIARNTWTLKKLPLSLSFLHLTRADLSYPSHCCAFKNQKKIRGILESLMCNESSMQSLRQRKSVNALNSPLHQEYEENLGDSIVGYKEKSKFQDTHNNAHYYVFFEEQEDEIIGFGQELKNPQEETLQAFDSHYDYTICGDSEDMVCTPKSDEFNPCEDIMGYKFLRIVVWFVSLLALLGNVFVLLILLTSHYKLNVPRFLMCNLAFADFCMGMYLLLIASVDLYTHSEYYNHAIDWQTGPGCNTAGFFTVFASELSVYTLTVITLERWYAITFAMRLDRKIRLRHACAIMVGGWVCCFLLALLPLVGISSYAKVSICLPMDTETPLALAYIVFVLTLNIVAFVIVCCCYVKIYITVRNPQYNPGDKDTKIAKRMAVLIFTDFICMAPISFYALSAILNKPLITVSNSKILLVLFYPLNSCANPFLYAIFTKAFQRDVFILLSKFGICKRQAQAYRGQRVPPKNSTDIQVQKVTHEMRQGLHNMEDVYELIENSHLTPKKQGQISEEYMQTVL

A short description of experiment [9]: qHTS assay to identify small molecule agonists of the hypoxia (HIF-1) signaling pathway - cell viability counter screen (AID 1224844; calls by dose curve; also: nearly all actives have a fitted effect of over 50% in size; also: potency is read from the fitted curve at half-maximal effect). Put shortly: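 CellTiter-Glo luminescence read-out, 30 min RT, taken in the same wells as the beta-lactamase HRE reporter assay; HRE-bla ME-180 cells, 0.5% dialyzed FBS, 17 hr compound treatment at 37C, 5% CO2.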
Experiment [10] in a line: qHTS assay to identify small molecule agonists of H2AX (AID 1224845; active = well fitted activation curve with a large enough effect in the signal ratio in the repeat runs, not every such curve was filed as active; the % refers to the signal ratio). An outline of the steps: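 Phospho-H2AX Ser139 measured by HTRF (ex 320 nm; em 665 and 620 nm) after 24 hr antibody incubation. Compounds, 15 concentrations, 0.76% DMSO, were applied to CHO-K1 cells for 3hr at 37C before lysis.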
The nature of experiment [11]: qHTS assay to identify small molecule agonists of the hypoxia (HIF-1) signaling pathway (AID 1224846; active = well fitted activation curve with a large enough effect in the signal ratio in the repeat runs, not every such curve was filed as active; the % refers to the signal ratio). Put shortly:
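Beta-lactamase FRET read-out (CCF4-AM substrate) from ME-180 cells carrying an HRE-driven bla reporter, after 17 hrs compound exposure at 37C/5% CO2. Cells were seeded at 2,000 per well in 0.5% dialyzed FBS medium and preincubated 5 hrs.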

The nature of experiment [12]: qHTS assay to identify small molecule antagonists of the estrogen related receptor signaling pathway with the pleiotropic PPARgamma coactivator (PGC) from Tox21 10K library (AID 1224841; call rule not given here; also: actives are mostly falling curves and most rising ones were filed inactive; nearly all actives have a fitted effect of over 50% in size; also: potency is read from the fitted curve at half-maximal effect; as to activity, negative = inhibition: series mostly up to about 92 µM). An outline of the steps: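 Luminescence read-out (One-Glo luciferase reagent, 30 min at room temperature) from PGC/ERR cells exposed to DMSO-dissolved test compounds for 18 h at 37 C; cells, 2,000 per well, had been preincubated 6 h before compound transfer.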

The nature of experiment [13]: qHTS assay to identify small molecule agonists of the estrogen related receptor signaling pathway with the pleiotropic PPARgamma coactivator (PGC) from Tox21 10K library (AID 1224842). Also: nearly all actives have a fitted effect of over 15% in size. Put shortly:
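Luminescence from One-Glo (30 min, room temperature) measured after PGC/ERR cells had 18 h at 37 C with pinned compound (23 nL in DMSO). Cells had been seeded at 2,000 per well and pre-incubated 6 h.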

Records with an inconclusive call do not appear. Unmarked numbers belong to inactive results. The source made the active and inactive calls. Unless noted, calls follow the shape of the dose curve; as a rule, active = well fitted curve in the direction sought with a large enough effect in the repeat runs; inconclusive = weak or mixed curves; inactive = no such curve, though single readings can be large; an effect the other way counts as inactive or inconclusive.
% is scaled to controls: 0 for no effect and ±100 for the full control effect.

Chain of Luciferin 4-monooxygenase (Photinus pyralis) (P08659 whole entry, looked up): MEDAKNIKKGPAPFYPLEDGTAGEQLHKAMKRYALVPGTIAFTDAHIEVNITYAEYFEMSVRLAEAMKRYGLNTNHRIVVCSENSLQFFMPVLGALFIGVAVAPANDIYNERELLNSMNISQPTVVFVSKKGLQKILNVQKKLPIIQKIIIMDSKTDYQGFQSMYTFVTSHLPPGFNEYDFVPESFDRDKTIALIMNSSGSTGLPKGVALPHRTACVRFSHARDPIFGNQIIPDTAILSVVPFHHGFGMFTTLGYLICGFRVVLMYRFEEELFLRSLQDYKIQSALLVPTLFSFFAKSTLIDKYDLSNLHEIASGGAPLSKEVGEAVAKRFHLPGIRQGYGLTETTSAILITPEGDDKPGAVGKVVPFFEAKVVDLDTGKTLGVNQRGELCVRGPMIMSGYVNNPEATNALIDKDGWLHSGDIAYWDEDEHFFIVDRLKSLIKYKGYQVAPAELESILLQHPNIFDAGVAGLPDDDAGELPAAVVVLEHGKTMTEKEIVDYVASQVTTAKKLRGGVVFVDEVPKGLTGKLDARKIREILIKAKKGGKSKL

In the case of `Cc1cccc(C)c1C`, the Potency entry in experiment [1], in [2], in experiment [3], in [4], in [5] and in [6] was “inactive” each time. Besides, the Potency entry in experiment [7], in [8], in experiment [9], in experiment [10] and in [11] was “inactive” in each case.

Take `Oc1ccc2c(c1)CCC2`: the Potency result in experiment [1], in experiment [2], in [3], in experiment [4], in experiment [5] and in experiment [7] was “inactive” throughout. In addition, the Potency result in [12], in experiment [13], in experiment [9], in [10] and in experiment [11] was “inactive” in each case.

For the compound `COc1ccc(OC)c(N=Nc2c(O)ccc3ccccc23)c1`, the Potency in [1] was 24.3 µM (active); in experiment [2], 6.33 µM (active); in [3], 30.6 µM (active); in experiment [4], 24.3 µM (active); in experiment [6], 12.2 µM (active); in experiment [9], 38.9 µM (active). In addition, the Potency result in [5], in experiment [8] and in [10] was “inactive” throughout.

Consider `CCc1cccc(C)c1N(C(=O)C(=O)O)C(C)COC` (centres undefined), for which the Potency result in [1], in experiment [2], in [3], in [4], in [5] and in experiment [6] was “inactive” in each case. In addition, the Potency result in [7], in [8], in experiment [9], in experiment [10] and in experiment [11] was “inactive” each time.

As to `CCCCCCCCCCCCS(=O)(=O)Cl`, the viability change, negative = cytotoxic is -1.38% [at 19 µM] in experiment [1], 14.3% [at 19 µM] in experiment [3] and 3.05% [at 19 µM] in experiment [7]. Also, in experiment [2], the activity change, negative = inhibition was -13.9% [at 23.6 µM]. Also, the results for the activity change, negative = cytotoxicity in experiment [4] and in [9] were -7.2% [at 19 µM] and -3.11% [at 15.8 µM], respectively. The activity, negative = inhibition in experiment [5] was -3.15% [at 19 µM]. Besides, the activation in [6] is -0.0973% [at 19 µM]; in experiment [8], -1.12% [at 19 µM]; in experiment [11], 1.7% [at 15.8 µM]. In addition, the activation (H2AX phosphorylation) in experiment [10] was 0.0057% [at 31.6 µM].

With `C/C=C/C(=O)C1=C(C)C=CCC1(C)C`, the Potency result in experiment [1], in experiment [2], in experiment [3], in [4], in experiment [5] and in [6] was “inactive” in each case. For the same compound, the Potency result in experiment [12], in experiment [13], in [8], in experiment [9], in experiment [10] and in experiment [11] was “inactive” in each case.

Take `c1ccc(-c2ccc(C(c3ccccc3)n3ccnc3)cc2)cc1` (centres undefined): the Potency in experiment [1] is 33.5 µM (active); in [12], 29.8 µM (active). Besides, the Potency entry in experiment [2], in [3], in experiment [4], in experiment [5], in experiment [7] and in experiment [13] was “inactive” in each case. Moreover, the Potency result in [8] and in experiment [9] was “inactive” throughout.

Regarding `COCCC(=O)OC`, the Potency entry in experiment [1], in experiment [2], in experiment [3], in experiment [4], in experiment [5] and in experiment [6] was “inactive” each time. Also, the Potency result in [7], in [8], in experiment [9] and in experiment [11] was “inactive” in each case.

As for `CCCCCCCCc1ccc(Nc2ccc(CCCCCCCC)cc2)cc1`, the Potency entry in [1], in [2], in experiment [3], in [4], in experiment [5] and in experiment [6] was “inactive” in each case. Moreover, the Potency result in experiment [7], in experiment [13], in experiment [8], in experiment [9], in experiment [10] and in [11] was “inactive” each time. Moreover, the Potency in [12] is 11.9 µM (active).

Consider `CSc1nnc(C(C)(C)C)c(=O)[nH]1`, for which the Potency entry in experiment [1], in [2], in experiment [3], in experiment [4], in [5] and in experiment [6] was “inactive” each time. Moreover, the Potency entry in experiment [7], in experiment [9], in [10] and in [11] was “inactive” each time.

Regarding `CC/C=C(\C)C=O`, the Potency entry in experiment [1], in [2], in experiment [3], in experiment [4], in [5] and in [6] was “inactive” each time. In addition, the Potency entry in experiment [7], in experiment [13], in [8], in [9], in [10] and in [11] was “inactive” throughout.

Take `CCCCCN=C(N)N/N=C/c1c[nH]c2ccc(OC)cc12`: the Potency was 26.6 µM (active) in [1]; 21.1 µM (active) in experiment [3]; 18.8 µM (active) in experiment [4]; 16.8 µM (active) in [5]; 21.1 µM (active) in [7]. The Potency entry in experiment [2], in [6] and in [13] was “inactive” each time.

Turning to `[Cl][Sc]([Cl])[Cl]`, the Potency result in [1], in experiment [3], in [4], in experiment [5], in experiment [6] and in experiment [7] was “inactive” throughout. In addition, the Potency result in experiment [13], in experiment [8], in [9], in [10] and in [11] was “inactive” each time. Also, the Potency in [2] was 28.3 µM (active).

In the case of `CC(CC(C)(C)C)CC(C)(C)CC(C)(C)C` (centres undefined), the Potency entry in experiment [1], in experiment [2], in experiment [3], in [4], in [5] and in experiment [6] was “inactive” each time. In addition, the Potency result in experiment [7], in experiment [8], in [9], in [10] and in experiment [11] was “inactive” each time.

Take `CCCC(C)C=O` (centres undefined): the Potency entry in [1], in experiment [2], in [3], in [4], in experiment [5] and in [6] was “inactive” throughout. Also, the Potency result in [7], in experiment [12], in [13], in experiment [8], in [9] and in [10] was “inactive” throughout. In experiment [11], the Potency result is “inactive”.
